# Source: PubChem BioAssay (National Center for Advancing Translational Sciences (NCATS))
# HCV inhibitor – qHTS Assay for Inhibitors of Hepatitis C Virus (HCV) | Potency, µM (titrated, usually from 41.8 µM), usual class: inhibitors | AID 651820, 2012 | Huh7.5.1 HCVcc-Cre infection, luciferase reporter, 44 h | 340,000 tested, 3.4% active; active = well fitted inhibition curve with a large enough effect; inconclusive = small, poorly fitted or top-dose-only effect, or another doubt; inactive = no such curve, though single readings can be large or run the other way
#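 Seed cells (1,000/well) for 4 h; treat with compound and infect with HCVcc-Cre, moi about 0.5. Incubate 44 h, then detect luciferase activity.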
# Marburg entry inh – qHTS for inhibitors of binding or entry into cells for Marburg Virus. Marburg virus pseudotyped entry inhibition, cell reporter. AID 540276, 2011. 300,000 tested, 1.8% active. Potency, µM (top dose mostly 37.8 µM), hits mostly inhibitors; calls by dose curve; tested in HEK293 cells
# FMDV inh – High Throughput Screening for Foot and Mouth Disease Virus Antivirals; FMDV antiviral cell-based qHTS; Potency, µM (highest dose often 57.9 µM), hits mostly inhibitors; 410,000 tested, 1.2% active; calls by dose curve; tested in HEK293T cells; also: read-out not given here; nearly all actives have a fitted effect of over 45% in size
# HCMV inh – qHTS Assay for inhibitors of the human cytomegalovirus (HCMV); 410,000 tested, 4.5% active; AID 1259415, 2018; activity change, negative = inhibition, % at 57.5 µM; HFF cells, HCMV-luciferase reporter, 72 h; active compounds read low; in the data active = activity change below about -60%; inconclusive = no clear call, values can overlap the other calls; inactive = above about -39%
#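 Human foreskin fibroblasts infected with luciferase-reporter HCMV at MOI 1 PFU/cell, compounds at two doses. Luciferase measured 72 h post infection; normalized to buffer-only basal and Salinomycin (10uM) controls.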
# Lassa entry inh – qHTS for Inhibitors of binding or entry into cells for Lassa Virus. Potency, µM (highest dose often 37.9 µM), usual class: inhibitors. 300,000 tested, 1.2% active. Lassa virus pseudotype entry inhibition, cell reporter. AID 540256, 2011; calls by dose curve; tested in HEK293 cells; also: nearly all actives have a fitted effect of over 50% in size
# SARS PLpro yeast – qHTS of Yeast-based Assay for SARS-CoV PLP; S. cerevisiae expressing SARS-CoV PLpro, growth rescue; AID 485353, 2010; Potency, µM (highest dose often 32.9 µM), usual class: activators; 330,000 tested, 0.19% active; calls by dose curve; also: nearly all actives have a fitted effect of over 55% in size
# Hits are given with their value; 0 = inactive; ? = inconclusive; - = no result given; [ ] = dose if it differs, or a comment. Compounds with a hit are over-represented: about 8% of the library has one in this group of screens.
SMILES,HCV inhibitor,Marburg entry inh,FMDV inh,HCMV inh,Lassa entry inh,SARS PLpro yeast
O=C(C1CCCCC1)N1C[C@H](n2cc(-c3ccc(F)cc3)nn2)[C@H](O)C[C@@H]1c1ccc(Cl)cc1,-,3.5µM,-,-,-,-
COc1ccc(CCNC(=O)c2cc(=O)c3cc(C)c(C)cc3o2)cc1OC,-,0,0,0,?,-
c1ccc(-c2ccc(OCCCNC3CCCC3)cc2)cc1,11.2µM,?,0,0,0,0
CC1(C)Cc2ccccc2C(NNC(=O)c2cccnc2)=N1,0,0,0,-91.7,0,0
COc1ccc(-c2c(C)nc3c(-c4ccsc4)cnn3c2N)cc1,0,-,0,0,-,0
COc1ccc(/C=C/C(=O)NCCCN2CCCC2)cc1,0,-,0,-102.9,-,0
COc1ccc(CC(N)c2csc(NC(=O)c3ccccc3OC)n2)cc1 (stereo not given),-,-,0,-81,-,-
COc1cccc(NC(=O)c2ccc(NCCCN3CC(C)CC(C)C3)c([N+](=O)[O-])c2)c1 (stereo not given),7.94µM,0,0,0,0,0
COc1ccc([C@]23Cc4ccccc4C(O2)C2=C(O3)C(=O)c3ccccc3C2=O)cc1,-,-,-,-,-,0[6.58 µM]
COc1cccc(-c2c(-c3cc(OC)cc(OC)c3)n(C)c3ccc(-c4ccc5[nH]ccc5c4)cc23)c1,?,0,0,0,-,0
OCCCNC(=S)Nc1ccc(Br)cc1Cl,0,0,0,0,0,0
Cc1ccc(-n2nc3c(=O)n(C(C)C(=O)NCCc4cccs4)nc(C)c3c2C)cc1 (stereo not given),?,-,?,-,-,0
COC(=O)[C@]1(C)CC[C@@]2(C)CC[C@@]3(C)C4=CCc5c(cc(O)c(O)c5C)[C@]4(C)CC[C@@]3(C)C2C1 (stereo not given in full),-,-,20µM,-,-,-
CC(C)(C)c1ccc(S(=O)(=O)Nc2cccc(C3OCCCO3)c2)cc1,?,?,0,0,?,0
Cc1ccc(C23CC4CC(CC(NC(=O)N5CCN(C)CC5)(C4)C2)C3)cc1,12.6µM,?,0,0,?,0
Cc1ccc(NC(=O)c2ccc(NCCN)c([N+](=O)[O-])c2)cc1Cl,14.1µM,?,0,-81.7,0,0
CC(C)CCN1CCN(Cc2ccc(N3CCNC3=O)cc2)CC1CCO (stereo not given),0,-,0,0,-,0
CCn1c(=O)c2c(nc3n2CCN3c2ccccc2)n(C)c1=O,?,?,0,-75,0,0
CCCC(NC(=O)CCl)c1ccccc1 (stereo not given),?,?,?,-72,0,0
Cc1ccccc1N(C(=O)CCCC(=O)Nc1ccccn1)C(C(=O)NC1CCCC1)c1ccc(O)cc1 (stereo not given),0,0,0,0,?,0
C/C(=N/OCC(=O)NCCCCCCNC(=O)CO/N=C(/C)c1cccs1)c1cccs1,22µM,?,0,?,?,0
Cc1noc(C)c1COC(=O)c1cc(=O)[nH]c2ccccc12,0,0,0,?,0,0
CC(COc1ccc(C(C)C)cc1)NC(=O)c1ccc(Br)o1 (stereo not given),-,-,-,0,-,0
CCN(CC)C(=O)Oc1ccc(Cl)c2cccnc12,0,0,?,0,0,0
CC(NS(=O)(=O)c1ccc(OCC(=O)NCc2ccncc2)cc1)c1ccccc1 (stereo not given),0,4.47µM,0,?,-,0
SMILES,HCV inhibitor,Marburg entry inh,FMDV inh,HCMV inh,Lassa entry inh,SARS PLpro yeast
Clc1ccc(Cl)c2sc(N3CCOCC3)nc12,13µM,0,0,0,?,-
CCCCn1c(O)c(C(CC)=Nc2ccc(OC)cc2OC)c(=O)[nH]c1=O,?,?,17.8µM,0,?,0
O=C(NCc1ccccn1)Nc1cccc(Cl)c1Cl,0,-,0,0,-,0
COc1ccc(N(C)S(=O)(=O)c2cccc(C(=O)NCC3CCCO3)c2)cc1 (stereo not given),0,0,0,?,?,0
CCN(CC)c1ccc(NC2=C(Cl)C(=O)c3ccccc3C2=O)cc1,?,3.98µM,?,-,5.62µM,0
CCOC(=O)c1cn(Cc2cccc(Cl)c2)nn1,0,?,0,0,?,0
Cn1c(N2CCOCC2)c(/C=N/OC(=O)c2ccc(F)cc2)c2ccccc21,3.5µM,?,0,-95,?,0
CC(C)[C@H]1C(=O)O[C@H](C(C)C)C(=O)N(C)[C@@H](C(C)C)C(=O)O[C@H](C(C)C)C(=O)N(C)[C@@H](C(C)C)C(=O)O[C@H](C(C)C)C(=O)N1C,?,-,11µM,-,-,0
C(=Cc1c[nH]c2ccccc12)c1ccc2ccccc2n1,5.62µM,2.24µM,?,-91.8,?,-
O=c1cc(Nc2ccc3c(c2)OCCO3)[nH]c(=O)n1-c1ccc(Br)cc1,0,?,-,?,?,0
N#C/C(=C/c1ccc(N2CCCCC2)o1)C(=O)Nc1ccc2ccccc2c1,10µM,?,0,?,0,0
COc1cc(C(=O)Nc2cccc(S(=O)(=O)N3CCCC3)c2)c([N+](=O)[O-])cc1OC,?,0,0,0,0,0
CCC(=O)Nc1nc2ccc([N+](=O)[O-])cc2s1,0,0,0,-60,0,0
CCOC(=O)Nc1ccc2c(c1)Cc1cc([N+](=O)[O-])ccc1-2,?,0,0,-90,?,-
C=CCn1c(/N=C/c2ccc(N(C)C)cc2)nc2ccccc21,0,?,0,0,0,0
COc1ccccc1/C=C/C(=O)c1c2c(c(C)[nH]c1=O)CCCC2,-,20.6µM,?,-108.5,0,0
CCc1nn(C(C)C(=O)NCCN2CCN(c3cccc(C)c3C)CC2)c(=O)c2cc3occc3n12 (stereo not given),1.8µM,?,28µM,0,0,0
C=CCCCN1C=C(C(=O)OCC)C(c2ccccc2)NC1=O (stereo not given),-,0,-,-,-,-
CCCN1CCC(Oc2cc(Nc3nc(Nc4cccc(F)c4C(N)=O)c4cc[nH]c4n3)c(OC)cc2Cl)CC1,-,-,-,-,12.5µM,-
COc1ccc(C2=Nn3c(nnc3-c3ccccc3Cl)SC2)cc1OCC1CC1,-,-,0,-66,-,0
O=C(Nc1ccc(-c2noc(CCc3ccccc3)n2)cc1)c1ccco1,?,?,0,-87.8,?,0
CC(=O)N1CCC2(CCN(Cc3nccs3)CC2)CC1,-,-,0,-,-,-
